For some of these results: Results with a measured potency or affinity are listed apart.

What all share (design): scale not given: direction of the effect not stated beside the values
Assay [1] deals with Protein translocase subunit SecA (Escherichia coli (strain K12)) (UniProt P10408). Briefly: Assay to Identify E. coli SecA ATPase Inhibitors. The assay is classed as functional. Conditions: 30 µM.
Assay [2] has as its target T1, Ubiquitin-activating enzyme e1, putative (Leishmania donovani (strain BPK282A1)) (UniProt E9BSI1).
T1 sequence (whole entry): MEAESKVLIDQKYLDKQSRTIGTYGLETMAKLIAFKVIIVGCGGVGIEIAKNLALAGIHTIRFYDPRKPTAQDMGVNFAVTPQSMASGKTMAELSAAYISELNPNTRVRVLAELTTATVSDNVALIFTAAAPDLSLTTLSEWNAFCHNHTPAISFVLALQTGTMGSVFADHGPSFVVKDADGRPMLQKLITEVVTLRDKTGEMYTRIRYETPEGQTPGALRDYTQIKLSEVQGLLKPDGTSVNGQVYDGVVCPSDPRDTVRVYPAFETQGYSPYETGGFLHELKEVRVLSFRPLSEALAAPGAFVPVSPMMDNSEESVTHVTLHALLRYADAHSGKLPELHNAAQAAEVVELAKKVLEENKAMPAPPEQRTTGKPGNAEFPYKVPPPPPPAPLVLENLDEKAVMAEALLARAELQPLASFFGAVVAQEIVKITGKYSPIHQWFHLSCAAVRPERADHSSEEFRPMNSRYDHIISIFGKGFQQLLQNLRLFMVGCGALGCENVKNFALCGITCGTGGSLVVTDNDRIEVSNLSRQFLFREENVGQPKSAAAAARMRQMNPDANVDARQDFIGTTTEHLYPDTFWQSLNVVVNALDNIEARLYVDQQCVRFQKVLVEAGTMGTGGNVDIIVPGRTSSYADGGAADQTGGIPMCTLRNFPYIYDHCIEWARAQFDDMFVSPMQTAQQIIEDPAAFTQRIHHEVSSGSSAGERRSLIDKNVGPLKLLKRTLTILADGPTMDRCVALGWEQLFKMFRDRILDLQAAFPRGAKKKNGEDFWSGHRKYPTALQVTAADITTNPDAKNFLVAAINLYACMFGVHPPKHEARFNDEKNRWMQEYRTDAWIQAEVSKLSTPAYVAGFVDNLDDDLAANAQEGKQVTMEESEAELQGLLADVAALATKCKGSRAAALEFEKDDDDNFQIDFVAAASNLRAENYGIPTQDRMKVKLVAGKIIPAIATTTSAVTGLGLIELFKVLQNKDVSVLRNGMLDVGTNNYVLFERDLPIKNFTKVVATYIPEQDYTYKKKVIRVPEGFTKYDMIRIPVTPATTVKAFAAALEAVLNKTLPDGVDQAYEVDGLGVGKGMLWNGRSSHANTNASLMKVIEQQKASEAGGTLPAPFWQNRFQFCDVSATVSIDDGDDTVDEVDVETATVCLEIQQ
Briefly: Leishmania donovani Ubiquitin Activating Enzyme (LdE1). Particulars: 30 µM. The assay is classed as functional.

Assay [3] addresses AMP-activated protein kinase, AMPK (Homo sapiens) (UniProt P54646+O43741+P54619+Q9UGJ0+Q9Y478+Q13131+Q9UGI9). Briefly: AMP-dependent Kinase enzyme assay. An in vitro enzyme assay that detects ADP turnover that is directly proportional to AMPK activity. This uses naive AMPK that is activated during the assay with MK-8722. Conditions: 30 µM. The assay is classed as functional.
In assay [4] the target is Sialic acid-binding Ig-like lectin 9 (Homo sapiens) (UniProt Q9Y336). Briefly: Hs-Siglec9 ALPHAscreen SOP 20170721. Particulars: 10 µM. For orientation: Alpha assays give light when donor and acceptor beads are brought close together.
A further assay has as its system Trypanosoma cruzi. The experiment in a line: Trypanosoma cruzi phosphomannomutase and mannose-1-phosphate guanylyltransferase assay. It is filed as functional. Conditions: 10 µM.
For assay [5], the target named is T2, Arginase-2, mitochondrial (Homo sapiens) (UniProt P78540).
T2 sequence (whole entry): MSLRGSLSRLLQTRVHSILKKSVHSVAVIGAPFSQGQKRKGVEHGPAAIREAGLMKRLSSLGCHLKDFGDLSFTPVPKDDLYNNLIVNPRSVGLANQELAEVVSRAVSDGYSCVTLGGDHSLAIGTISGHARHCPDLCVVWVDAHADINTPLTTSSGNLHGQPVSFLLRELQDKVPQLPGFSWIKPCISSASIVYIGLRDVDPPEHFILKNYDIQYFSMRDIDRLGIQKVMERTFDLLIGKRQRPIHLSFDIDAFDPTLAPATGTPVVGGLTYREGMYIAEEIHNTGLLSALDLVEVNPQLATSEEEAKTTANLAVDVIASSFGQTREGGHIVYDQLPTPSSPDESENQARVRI
The experiment in a line: in vitro enzyme assay to detect the production of urea directly proportional to the activity of Arginase II. Further: in the data most compounds retested in dose-response had high values. It is filed as functional. Conditions: 33.3 µM.

The target of assay [6] is T3, Proteasome subunit beta (Trypanosoma cruzi) (UniProt O96673).
T3 sequence (whole entry): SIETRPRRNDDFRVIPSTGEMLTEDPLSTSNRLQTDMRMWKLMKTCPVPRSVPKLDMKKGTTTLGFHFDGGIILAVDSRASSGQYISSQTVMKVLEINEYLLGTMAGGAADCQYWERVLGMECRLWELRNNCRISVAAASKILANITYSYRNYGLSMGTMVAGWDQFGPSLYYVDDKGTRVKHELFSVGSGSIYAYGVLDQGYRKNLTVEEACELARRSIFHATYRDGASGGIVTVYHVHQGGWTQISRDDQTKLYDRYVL
Briefly: Trypanosoma cruzi proteasome chymotrypsin-like activity (TcProtChymo) assay. Further: in the data most compounds retested in dose-response had high values. The assay is classed as functional. Conditions: 9.37 µM.

The species named for a further assay is Homo sapiens. Briefly: To identify inhibition of the IFN signalling (Jak-Stat) pathway via expression of an eGFP reporter gene under the control of an IFN-stimulated response element (ISRE) containing MxA promoter. It is filed as functional. Particulars: 30 µM. (In general: A reporter such as luciferase makes a cellular process visible.)
Assay [7] has as its target T4, Tyrosyl-tRNA synthetase, putative (Trypanosoma cruzi (strain CL Brener)) (UniProt Q4DSP6).
T4 sequence (whole entry): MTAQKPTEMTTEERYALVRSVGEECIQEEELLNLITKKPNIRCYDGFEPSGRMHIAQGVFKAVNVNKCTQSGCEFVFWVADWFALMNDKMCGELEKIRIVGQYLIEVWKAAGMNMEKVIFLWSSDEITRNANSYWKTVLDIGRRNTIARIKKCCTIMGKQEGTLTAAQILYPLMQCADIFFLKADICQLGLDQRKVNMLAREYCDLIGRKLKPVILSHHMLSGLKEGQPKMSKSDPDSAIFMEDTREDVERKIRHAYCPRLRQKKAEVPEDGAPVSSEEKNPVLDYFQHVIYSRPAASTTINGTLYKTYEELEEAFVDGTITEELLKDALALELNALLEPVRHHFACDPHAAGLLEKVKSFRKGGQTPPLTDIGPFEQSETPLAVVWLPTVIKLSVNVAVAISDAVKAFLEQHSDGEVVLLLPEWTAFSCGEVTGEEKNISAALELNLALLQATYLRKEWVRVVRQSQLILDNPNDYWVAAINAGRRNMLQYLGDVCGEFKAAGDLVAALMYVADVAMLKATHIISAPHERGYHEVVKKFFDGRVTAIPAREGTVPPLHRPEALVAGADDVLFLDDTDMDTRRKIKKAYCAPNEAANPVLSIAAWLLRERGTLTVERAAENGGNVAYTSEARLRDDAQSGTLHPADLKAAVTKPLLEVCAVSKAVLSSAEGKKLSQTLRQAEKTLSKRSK
The experiment in a line: Trypanosoma cruzi tyrosyl tRNA synthetase (TcYRS) _High Tyrosine SOP. Further: in the data most compounds retested in dose-response had high values. It is filed as functional. Particulars: 30 µM.

Assay [8] concerns the target T4, Tyrosyl-tRNA synthetase, putative (Trypanosoma cruzi (strain CL Brener)). The experiment in a line: Trypanosoma cruzi tyrosyl tRNA synthetase (TcYRS) SOP. Conditions: 30 µM. It is filed as functional.
Assay [9] concerns the target Chromo domain-containing protein 1 (Saccharomyces cerevisiae (strain ATCC 204508 / S288c) (Baker's yeast)) (UniProt P32657). The experiment in a line: ScCHD-1 Enzyme Inhibition Assay. Further: in the data most compounds retested in dose-response had high values. The assay is classed as functional. Particulars: 30 µM.

Chain of Sialic acid-binding Ig-like lectin 9 (Homo sapiens) (Q9Y336 whole entry): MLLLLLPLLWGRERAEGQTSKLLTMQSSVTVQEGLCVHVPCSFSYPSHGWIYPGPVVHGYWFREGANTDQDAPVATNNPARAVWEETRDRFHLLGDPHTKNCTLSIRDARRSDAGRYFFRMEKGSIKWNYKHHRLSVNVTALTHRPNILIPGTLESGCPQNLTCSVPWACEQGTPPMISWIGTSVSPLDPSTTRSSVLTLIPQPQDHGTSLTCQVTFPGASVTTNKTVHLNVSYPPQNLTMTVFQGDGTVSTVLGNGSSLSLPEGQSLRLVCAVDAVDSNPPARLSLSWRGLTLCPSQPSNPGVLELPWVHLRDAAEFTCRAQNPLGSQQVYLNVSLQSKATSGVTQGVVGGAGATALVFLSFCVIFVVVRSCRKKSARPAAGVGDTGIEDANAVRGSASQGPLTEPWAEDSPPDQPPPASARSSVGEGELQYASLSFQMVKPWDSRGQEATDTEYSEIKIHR
Chain of Protein translocase subunit SecA (Escherichia coli (strain K12)) (P10408 whole entry): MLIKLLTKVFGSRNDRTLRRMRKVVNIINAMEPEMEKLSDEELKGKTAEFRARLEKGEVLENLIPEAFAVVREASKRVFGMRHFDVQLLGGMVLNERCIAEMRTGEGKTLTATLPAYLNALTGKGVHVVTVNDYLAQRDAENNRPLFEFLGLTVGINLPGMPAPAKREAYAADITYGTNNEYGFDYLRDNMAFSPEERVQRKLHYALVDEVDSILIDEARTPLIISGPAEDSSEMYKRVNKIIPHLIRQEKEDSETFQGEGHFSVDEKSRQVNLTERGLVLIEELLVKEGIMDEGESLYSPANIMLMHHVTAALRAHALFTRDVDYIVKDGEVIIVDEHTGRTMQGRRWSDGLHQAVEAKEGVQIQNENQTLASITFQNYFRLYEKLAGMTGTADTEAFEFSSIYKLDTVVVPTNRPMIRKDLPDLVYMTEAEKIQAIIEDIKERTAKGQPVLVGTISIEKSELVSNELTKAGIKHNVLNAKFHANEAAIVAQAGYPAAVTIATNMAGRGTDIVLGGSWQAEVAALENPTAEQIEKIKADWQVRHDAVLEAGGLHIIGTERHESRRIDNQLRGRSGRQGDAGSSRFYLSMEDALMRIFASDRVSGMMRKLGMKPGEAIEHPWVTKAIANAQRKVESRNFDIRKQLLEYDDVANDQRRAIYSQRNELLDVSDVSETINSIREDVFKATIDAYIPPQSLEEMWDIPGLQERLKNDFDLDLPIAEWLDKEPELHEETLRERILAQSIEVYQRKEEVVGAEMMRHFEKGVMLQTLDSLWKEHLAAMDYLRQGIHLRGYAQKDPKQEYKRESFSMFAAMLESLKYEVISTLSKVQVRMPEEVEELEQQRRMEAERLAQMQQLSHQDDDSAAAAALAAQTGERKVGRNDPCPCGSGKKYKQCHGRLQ
Chain of Chromo domain-containing protein 1 (Saccharomyces cerevisiae (strain ATCC 204508 / S288c) (Baker's yeast)) (P32657 whole entry, the tested form may be a part): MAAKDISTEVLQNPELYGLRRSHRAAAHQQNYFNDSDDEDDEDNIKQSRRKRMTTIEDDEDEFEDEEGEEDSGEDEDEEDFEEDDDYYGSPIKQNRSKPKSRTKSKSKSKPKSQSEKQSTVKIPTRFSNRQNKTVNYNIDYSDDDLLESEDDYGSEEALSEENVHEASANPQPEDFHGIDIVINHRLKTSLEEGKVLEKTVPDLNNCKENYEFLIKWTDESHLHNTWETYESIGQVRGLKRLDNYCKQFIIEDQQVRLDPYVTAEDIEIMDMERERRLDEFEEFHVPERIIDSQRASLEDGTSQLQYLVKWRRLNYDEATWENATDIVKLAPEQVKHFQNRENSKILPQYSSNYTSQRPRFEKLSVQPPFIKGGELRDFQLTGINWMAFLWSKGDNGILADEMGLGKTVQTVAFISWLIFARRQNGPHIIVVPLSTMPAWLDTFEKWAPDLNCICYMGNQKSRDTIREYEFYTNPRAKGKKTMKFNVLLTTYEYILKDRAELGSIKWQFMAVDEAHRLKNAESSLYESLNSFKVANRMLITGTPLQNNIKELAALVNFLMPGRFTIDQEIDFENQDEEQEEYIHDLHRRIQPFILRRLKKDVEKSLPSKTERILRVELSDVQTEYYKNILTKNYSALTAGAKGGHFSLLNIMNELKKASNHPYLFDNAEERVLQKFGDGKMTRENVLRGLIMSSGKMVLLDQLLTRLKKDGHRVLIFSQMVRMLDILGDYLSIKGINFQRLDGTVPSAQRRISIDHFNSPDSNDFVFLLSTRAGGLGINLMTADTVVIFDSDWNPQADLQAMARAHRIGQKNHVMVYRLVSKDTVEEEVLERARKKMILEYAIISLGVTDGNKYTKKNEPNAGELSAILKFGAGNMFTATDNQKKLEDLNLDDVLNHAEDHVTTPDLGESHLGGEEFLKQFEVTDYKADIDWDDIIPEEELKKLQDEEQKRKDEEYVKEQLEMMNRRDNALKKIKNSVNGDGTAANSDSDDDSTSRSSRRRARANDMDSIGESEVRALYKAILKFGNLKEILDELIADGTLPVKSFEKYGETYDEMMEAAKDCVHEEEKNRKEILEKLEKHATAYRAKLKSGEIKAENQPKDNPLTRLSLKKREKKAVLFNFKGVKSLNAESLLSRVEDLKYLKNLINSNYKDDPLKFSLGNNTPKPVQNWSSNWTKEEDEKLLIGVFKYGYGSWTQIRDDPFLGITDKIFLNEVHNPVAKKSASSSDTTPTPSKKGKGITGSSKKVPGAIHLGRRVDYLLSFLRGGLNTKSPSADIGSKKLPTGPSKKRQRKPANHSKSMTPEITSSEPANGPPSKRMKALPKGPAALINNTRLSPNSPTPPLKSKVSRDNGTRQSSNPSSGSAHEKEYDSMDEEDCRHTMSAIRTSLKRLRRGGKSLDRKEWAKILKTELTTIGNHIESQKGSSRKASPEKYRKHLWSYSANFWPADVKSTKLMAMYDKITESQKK

Turning to `CC1(C(=O)N2CCOCC2)CN(Cc2ccccc2F)CCO1` (stereo unspecified), the Percent Effect in assay [1] is -2.69%; in [2] it was 8%; in assay [3] it was 12%; in assay [4], 4.39%; in the assay on Trypanosoma cruzi, -4.13%; in assay [5] it was 0.699%. Also, the Percent Effect in assay [6] is -1.15%; in the assay filed under Homo sapiens it was 17%; in [7], 3.19%; in assay [8] it was 8.97%; in assay [9], -1.88%.
In the case of `CNC(=O)c1cc2c(nc1NCC(C)C)CCN(S(=O)(=O)C1CC1)CC2`, the Percent Effect in [1] is -6.06%; in [2], 2.7%; in assay [3] it was 5.7%; in assay [4], -6.06%; in the assay with Trypanosoma cruzi, -3.23%; in assay [5], -1.24%. Besides, the Percent Effect in assay [6] was -7.64%; in the assay filed under Homo sapiens, -2.8%; in assay [7], 2.15%; in [8], 8.64%; in assay [9] it was -4.29%.
For the compound `COCCCC1(CO)CCCN(CCc2ccccc2)C1` (stereo unspecified), the Percent Effect in assay [1] is -1.32%; in assay [2] it was -2.74%; in assay [3], -1.63%; in [4], -2.32%; with Trypanosoma cruzi it was -5.09%; in assay [5] it was 0.909%. In addition, the Percent Effect in assay [6] is -0.887%; in the assay filed under Homo sapiens, -2.97%; in assay [7] it was 1.07%; in [8], 2.5%; in assay [9], -2.34%.
For `Cn1cc(CNC2CCCN(Cc3noc(C4CC4)n3)C2)cn1` (stereo unspecified), the Percent Effect in assay [1] is -1.45%; in assay [2] it was 13.2%; in [3] it was 1.88%; in assay [4] it was -6.33%; in the assay on Trypanosoma cruzi, -4.51%; in [5], 5.75%. In addition, the Percent Effect is 18.7% in assay [6]; 28.1% in the assay listed under Homo sapiens; 2.45% in [7]; 12.2% in assay [8]; -11.8% in assay [9].
Regarding `CSc1cccc(CN(C)C(=O)C2CC(=O)N(CCN(C)C)C2)c1` (stereo unspecified), the Percent Effect was 0.893% in assay [1]; 10.7% in assay [2]; -12.1% in assay [3]; 4.56% in assay [4]; 4.38% in the assay with Trypanosoma cruzi; 18.2% in assay [5]. Besides, the Percent Effect in [6] is 18.1%; in the assay filed under Homo sapiens, 29.9%; in [7] it was 8.2%; in assay [8], 16.1%; in assay [9], -0.611%.
For the compound `COc1cccc(CN(C)C(=O)CN2CCN(CCO)CC2)c1`, the Percent Effect in [1] is -2.96%; in assay [2], 8%; in [3], -6.71%; in [4], 1.75%; in the assay with Trypanosoma cruzi, 0.292%; in [5] it was 3.12%. For the same compound, the Percent Effect in assay [6] is 24.6%; in the assay filed under Homo sapiens, 14.1%; in assay [7], 9.29%; in assay [8], 16.1%; in [9], -7.41%.
As to `Cc1nc(COCc2cnc3n2CCN(C2CCC2)C3C)cs1` (stereo unspecified), the Percent Effect was -2.77% in assay [1]; 5.33% in [2]; -2.96% in assay [3]; 12.2% in assay [4]; 5.21% with Trypanosoma cruzi; -57.2% in assay [5]. Moreover, the Percent Effect in assay [6] was 10.8%; in the assay listed under Homo sapiens, -7.58%; in assay [7] it was 3.12%; in [8] it was 7.5%; in [9], -6.66%.
`CO[C@@H]1CC[C@H]2[C@H]1OCCN2C(=O)C1=CCCC1`: the Percent Effect was -3.13% in [1]; 10.4% in assay [2]; -1.31% in [3]; -0.155% in assay [4]; -4.83% in the assay on Trypanosoma cruzi; 16.1% in assay [5]. Also, the Percent Effect in assay [6] is 7.49%; in the assay filed under Homo sapiens, -1.44%; in assay [7], -2.12%; in assay [8] it was 14.1%; in assay [9], -6.88%.
For the compound `CCOc1ccc(C(=O)NS(=O)(=O)c2cncc(Br)c2)cc1OC`, the Percent Effect in assay [1] was -4.35%; in [2], 13.5%; in assay [3], -8.62%; in assay [4] it was 34.9%; in the assay with Trypanosoma cruzi it was 10.6%; in [5], 3.81%. Moreover, the Percent Effect in [6] is 0.517%; in the assay listed under Homo sapiens it was 2.53%; in assay [7] it was 3.7%; in assay [8] it was 9.76%; in [9], -13.3%.
`CC(CNC(=O)c1cccnc1Oc1cccnc1)N(C)C` (stereo unspecified): the Percent Effect in [1] was -0.805%; in [2], 18.9%; in [3], -3.66%; in assay [4] it was 10.5%; with Trypanosoma cruzi, 6.56%; in assay [5], 10%. The Percent Effect in [6] was 12.9%; in the assay listed under Homo sapiens, 4.67%; in [7], 4.76%; in assay [8] it was 17.1%; in assay [9], -1.51%.
As to `COc1cccc(C(=O)Nc2cc(CC(C)C)nn2C)c1`, the Percent Effect in [1] was -4.81%; in assay [2], -5.2%; in assay [3], -7.56%; in assay [4], 6.82%; in the assay on Trypanosoma cruzi it was 6.74%; in assay [5], -6.41%. For the same compound, the Percent Effect is 3.04% in assay [6]; 11% in the assay filed under Homo sapiens; 4.85% in [7]; 14.6% in [8]; -5.36% in assay [9].

(Values after ChEMBL document CHEMBL3988442, “University of Dundee, Small-Polar-MMV Screening Library” (2021).)
